Test results: the supplement of paper PMC13380429

Test system: Vero E6 infected with SARS-CoV-2
Assay: inhibition of SARS-CoV-2 cytopathic effect; higher = more antiviral protection, active = above 15
Settings: 48 h

Measured: inhibition of SARS-CoV-2 cytopathic effect

Cc1cccc(C)c1NC(=O)/N=C1\CCCN1C [xilobam]
inactive: 1 nM -1.73% | 8.33 nM -0.97% | 100 nM 1.82% | 833.33 nM -0.83% | 10000 nM 1.68%

CC(COc1ccccc1Cc1ccccc1)N1CCCCC1 (stereo not given) [benproperine]
inactive: 1 nM -1.82% | 8.33 nM 0.63% | 100 nM -0.71% | 833.33 nM -3.69% | 10000 nM -3.54%

O=C(NC[C@H](O)CN1CCc2ccccc2C1)c1cc(NC2COC2)ncn1
inactive: 1 nM -3.14% | 8.33 nM -1.3% | 100 nM -2.1% | 833.33 nM -3.82% | 10000 nM -1.65%

COc1ccc(S(=O)(=O)N2CCC[C@H]2C(=O)Nc2cc(C)cc(C)c2)cc1
inactive: 1 nM -4.61% | 8.33 nM -4.21% | 100 nM -5.02% | 833.33 nM -4.87% | 10000 nM 1.64%

Cc1cnc(-c2cnc(NCCNc3ccc(C#N)cn3)nc2-c2ccc(Cl)cc2Cl)[nH]1
inactive: 1 nM 2.72% | 8.33 nM 3.19% | 100 nM -2.16% | 833.33 nM 3.98% | 10000 nM 12.1%

Cc1ccc2nc(NCCN)c3ncc(C)n3c2c1
inactive: 1 nM -1.03% | 8.33 nM -0.71% | 100 nM -2.54% | 833.33 nM 0.69% | 10000 nM -11.4%

Cc1cc(Nc2ncnc3ccc(-c4ccc(CNCCS(C)(=O)=O)o4)cc23)ccc1Oc1ccn2ncnc2c1 [HER2-Inhibitor-1]
inactive: 1 nM 2.32% | 8.33 nM 3.23% | 100 nM -0.2% | 833.33 nM -2.65% | 10000 nM 3.1%

CC(C)C[C@H](NC(=O)N1CCCCCC1)C(=O)N[C@H](Cc1cn(C)c2ccccc12)C(=O)N[C@H](Cc1ccccn1)C(=O)O
inactive: 1 nM -0.85% | 8.33 nM 2.47% | 100 nM 0.97% | 833.33 nM -2.82% | 10000 nM 2.44%

O=C(NCCN1CCN(c2ncccn2)CC1)C12CC3CC(CC(C3)C1)C2 [adatanserin]
inactive: 1 nM -1.23% | 8.33 nM 0.62% | 100 nM -2.77% | 833.33 nM 2.26% | 10000 nM -1.99%

CCCn1c(=O)c(C)cn2nc(N)nc12
inactive: 1 nM 3.43% | 8.33 nM 2.31% | 100 nM -0.1% | 833.33 nM 2.28% | 10000 nM -2.15%

Fc1ccc(C(OCCN2CCN(CCCc3ccccc3)CC2)c2ccc(F)cc2)cc1 [vanoxerine]
inactive: 1 nM -2.38% | 8.33 nM -0.72% | 100 nM 2.06% | 833.33 nM -3.95% | 10000 nM -11.6%

CC(=O)O[C@@]12CO[C@@H]1C[C@H](O)[C@@]1(C)C(=O)[C@H](O)C3=C(C)[C@@H](O)C[C@@](O)([C@@H](OC(=O)c4ccccc4)[C@H]21)C3(C)C [10-deacetylbaccatin]
inactive: 1 nM -0.5% | 8.33 nM 0.94% | 100 nM -1.67% | 833.33 nM -4.55% | 10000 nM -2.63%

CC1(C)[C@H]2CC[C@]1(C)[C@@H](O)[C@H]2O [cis-exo-camphanediol-2,3]
inactive: 1 nM 1.51% | 8.33 nM 2.75% | 100 nM 4.45% | 833.33 nM 5.23% | 10000 nM 0.605%

O=C(c1c(F)ccc(NS(=O)(=O)N2CC[C@@H](F)C2)c1F)c1c[nH]c2ncc(-c3cnc(C4CC4)nc3)cc12
inactive: 1 nM 3.26% | 8.33 nM -1.73% | 100 nM -2.71% | 833.33 nM -1.89% | 10000 nM -5.07%

CCOC(=O)[C@@]1(CCCCCCOc2ccc(Cl)cc2)CO1 [etomoxir]
inactive: 1 nM -0.23% | 8.33 nM -0.29% | 100 nM 1.79% | 833.33 nM 2.79% | 10000 nM -4.51%

OCc1ccc(O[C@@H]2O[C@H](CO)[C@@H](O)[C@H](O)[C@H]2O)cc1 [gastrodin]
inactive: 1 nM -0.38% | 8.33 nM -2.3% | 100 nM -2.66% | 833.33 nM -2.37% | 10000 nM -4.3%

CN1CCN(C(=O)O[C@H]2c3nccnc3C(=O)N2c2ccc(Cl)cn2)CC1
inactive: 1 nM 0.72% | 8.33 nM 1.71% | 100 nM 2.86% | 833.33 nM 2.34% | 10000 nM 0.85%

CCOC(=O)c1ncn2c1CN(C)C(=O)c1cc(F)ccc1-2 [flumazenil]
inactive: 1 nM -5.56% | 8.33 nM -4.56% | 100 nM -4.89% | 833.33 nM -4.65% | 10000 nM -1.96%

C[C@H](NC(=O)/C(C#N)=C/c1cccc(Br)n1)c1ccccc1
inactive: 1 nM -2.07% | 8.33 nM -1.75% | 100 nM -2.65% | 833.33 nM 5.36% | 10000 nM -4.77%

COc1cc2c(cc1OC)[C@@]13CCN4CC5=CCO[C@H]6CC(=O)N2[C@H]1[C@H]6[C@H]5C[C@H]43 [brucine]
inactive: 1 nM 7.12% | 8.33 nM 1.25% | 100 nM 3.51% | 833.33 nM 2.71% | 10000 nM 0.47%

Nc1nc2c(c(N3CCNCC3)n1)CCC1=C2[C@@H]2CCCC[C@@H]2O1
inactive: 1 nM 1.61% | 8.33 nM 0.48% | 100 nM 1.56% | 833.33 nM 2.05% | 10000 nM -2.01%

Nc1ccc(S(=O)(=O)Nc2nccs2)cc1 [sulfathiazole]
inactive: 1 nM 1.78% | 8.33 nM 2.25% | 100 nM 0.28% | 833.33 nM 1.1% | 10000 nM -0.08%

CN(C)CCCO[C@@H]1[C@H]2OC(C)(C)O[C@H]2O[C@@H]1[C@H](O)CO [amiprilose]
inactive: 1 nM -4.79% | 8.33 nM -3.54% | 100 nM -5.54% | 833.33 nM -4.16% | 10000 nM -1.28%

O=C(Nc1ccc(Cl)cc1)Nc1ccc(Cl)c(Cl)c1 [triclocarban]
inactive: 1 nM -2.22% | 8.33 nM -0.87% | 100 nM 0.35% | 833.33 nM -1.44% | 10000 nM -0.6%

O=c1cc[nH]c(=S)[nH]1 [2-thiouracil]
inactive: 1 nM 3.22% | 8.33 nM 2.55% | 100 nM 2.51% | 833.33 nM 0.11% | 10000 nM -0.68%

O=C(CCN1CCN(C(=O)OCc2cc(Cl)cc(Cl)c2)CC1)c1ccc2[nH]c(=O)oc2c1
inactive: 1 nM 3.18% | 8.33 nM 5.29% | 100 nM 2.77% | 833.33 nM 4.56% | 10000 nM 1.71%

CC(NCCc1ccc(O)cc1)C(O)c1ccc(O)cc1 (stereo not given) [ritodrine]
inactive: 1 nM 0.34% | 8.33 nM -0.09% | 100 nM 1.29% | 833.33 nM -2.19% | 10000 nM -1.02%

CCOC(=O)Nc1ccc(NCc2ccc(F)cc2)cc1N [Retigabine]
inactive: 1 nM -1.92% | 8.33 nM 1.16% | 100 nM -1.6% | 833.33 nM -2.18% | 10000 nM 1.01%

NC(=O)CN1Cc2ccccc2OC1=O [caroxazone]
inactive: 1 nM 1.09% | 8.33 nM -3.02% | 100 nM -3.19% | 833.33 nM -4.05% | 10000 nM -0.94%

COc1cc2c(cc1O)C(CCc1ccc(Cl)cc1)N(C)CC2 (stereo not given)
inactive: 1 nM 0.21% | 8.33 nM 2.27% | 100 nM 0.29% | 833.33 nM 0% | 10000 nM 0.49%

O=C(N[C@H]1CN2CCC1CC2)c1ccc2c(c1)OCCO2
inactive: 1 nM -2.13% | 8.33 nM -1.4% | 100 nM -0.74% | 833.33 nM -0.26% | 10000 nM -1.59%

CCOC(=O)C1=C(C)NC(c2ccccc2)=C(C(=O)OCc2ccc([N+](=O)[O-])cc2)[C@@H]1C#Cc1ccccc1
inactive: 1 nM 2.05% | 8.33 nM -1.34% | 100 nM 0.42% | 833.33 nM 1.51% | 10000 nM 3.9%

CC(=O)O/N=C1\C(=O)N(Cc2cc(Cl)ccc2Cl)c2ccc(Cl)cc21
inactive: 1 nM -1.23% | 8.33 nM 0.39% | 100 nM 0.49% | 833.33 nM 3.77% | 10000 nM 4.47%

Clc1cccc(-c2nnnn2Cc2cccnc2)c1Cl
inactive: 1 nM -1.94% | 8.33 nM -0.7% | 100 nM 0.71% | 833.33 nM -2.59% | 10000 nM -3.45%

O[C@@H](COc1cccc2ncccc12)CN1CCN([C@@H]2c3ccccc3[C@@H]3[C@H](c4ccccc42)C3(F)F)CC1 [zosuquidar]
inactive: 1 nM -0.36% | 8.33 nM 1.65% | 100 nM 0.11% | 833.33 nM 0.85% | 10000 nM -3.28%

Cc1ccc(NC(=O)c2ccc(CN3CC[C@H](N(C)C)C3)c(C(F)(F)F)c2)cc1Nc1nccc(-c2cncnc2)n1 [bafetinib]
inactive: 1 nM 3.35% | 8.33 nM -0.19% | 100 nM 0.01% | 833.33 nM -3.15% | 10000 nM -4.8%

N#Cc1ccc(C2CCCc3cncn32)cc1 (stereo not given) [fadrozole]
inactive: 1 nM 1.9% | 8.33 nM 0.56% | 100 nM -1.22% | 833.33 nM -4.4% | 10000 nM -0.19%

CC(=O)Nc1ccc(CC(=O)O)cc1 [actarit]
inactive: 1 nM 1.96% | 8.33 nM -0.52% | 100 nM 0.35% | 833.33 nM -0.15% | 10000 nM -0.41%

O=C(O)c1cc(O)c2c(c1)[C@H]([C@H]1c3cc(C(=O)O)cc(O)c3C(=O)c3c(O[C@@H]4O[C@H](CO)[C@@H](O)[C@H](O)[C@H]4O)cccc31)c1cccc(O[C@@H]3O[C@H](CO)[C@@H](O)[C@H](O)[C@H]3O)c1C2=O [sennoside-A]
inactive: 1 nM -3.2% | 8.33 nM 0% | 100 nM 0.82% | 833.33 nM 0.38% | 10000 nM -2.08%
